Screens (PubChem BioAssay)
STK33 inh: human STK33 kinase inhibition; AID 2322; inhibition, % at 12.5 µM; 27,000 compounds, 0.44% hits; Q9BYT3; ADP-Glo luminescence, MBP substrate; in the data active means inhibition above about 20%
NOMO-1 viab: STK33 inhibitor candidate reducing NOMO-1 cell viability; NOMO-1 AML viability, CellTiter-Glo luminescence, 72 h; inhibition, % (test concentration not listed); 37,000 compounds, 7.5% hits; AID 2330; in the data active means inhibition above about 80%
ID4 SMM: ID4 (human) binding; P47928; small molecule microarray, Flag-ID4 binding, fluorescence F/B; calls only; 31,000 compounds, 1.2% hits; AID 624137; call rule not given here;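 further: a binder raises fluorescence above local background on the spot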
Target sequence (P47928 whole entry, looked up): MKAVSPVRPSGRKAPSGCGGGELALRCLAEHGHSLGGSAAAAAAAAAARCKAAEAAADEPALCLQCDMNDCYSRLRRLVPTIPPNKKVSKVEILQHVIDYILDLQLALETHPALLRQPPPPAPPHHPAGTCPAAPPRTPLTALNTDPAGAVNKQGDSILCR
p53 PUMA act: re-activators of the mutant p53 pathway. SW480 PUMA-promoter luciferase, p53 mutant reactivation. activation, % at 9.98 µM. 28,000 compounds, 1.5% hits; in the data active means activation above about 52%
* marks the source's active call; other numbers are inactive results; i = inactive; nt = not tested or not shown; + = active, no number. Only a selection was taken, and hits are over-represented in it overall.

SMILES	STK33 inh	NOMO-1 viab	ID4 SMM	p53 PUMA act
Cc1ccc(S(=O)(=O)Nc2cccc3c2O[C@H](CN(C)Cc2ccc(C(=O)Nc4ccccc4N)cc2)[C@@H](C)CN([C@@H](C)CO)C3=O)cc1	nt	120.7*	nt	nt
C[C@H](CO)N1C[C@H](C)[C@@H](CN(C)S(=O)(=O)c2ccccc2)Oc2ccc(NC(=O)Nc3ccc(C(F)(F)F)cc3)cc2C1=O	-2.5	68.6	nt	nt
COc1ccc(NC(=O)NCc2ccccn2)cc1OC	0.2	16.9	i	-4.3
C[C@@H]1CCCCO[C@@H](CN(C)C(=O)c2ccccc2)[C@@H](C)CN([C@H](C)CO)C(=O)c2cc(NC(=O)c3ccncc3)ccc2O1	1.3	-7.0	nt	nt
Cc1ccc(S(=O)(=O)N[C@@H]2CCCN(Cc3ccc(OCCO)cc3)C2)cc1	nt	nt	+	nt
C[C@H](CO)N1C[C@H](C)[C@H](CN(C)C)Oc2cc(-c3ccncc3)ccc2S1(=O)=O	nt	nt	nt	8.5
NS(=O)(=O)c1ccc(N=Cc2c(O)[nH]c3ccccc23)cc1	93.7*	26.5	nt	2.2
CNC[C@@H]1Oc2c(NS(=O)(=O)c3ccccc3)cccc2C(=O)N([C@H](C)CO)C[C@H]1C	nt	5.3	nt	nt
CC1=CC(=O)CC2[C@@]1(C)CC[C@@H](C)[C@]2(C)CCC(C)CC(=O)O (stereo partly specified)	-4.0	7.2	i	nt
O=C(Nc1ccccc1C(=O)OCc1cccc(C(=O)c2ccccc2)c1)c1ccccc1	3.7	27.3	i	6.0
NC(N)=NCCCC(N)C(=O)CC(Cc1ccccc1)C(=O)O (stereo unspecified)	nt	nt	i	nt
CNC[C@@H]1Oc2ccc(N(C)C)cc2CC(=O)N([C@@H](C)CO)C[C@H]1C	nt	nt	i	10.4
CC(C)=CCc1cc2c(cc1O)O[C@H]1c3ccc(O)c(O)c3OC[C@@H]21	-5.1	104.7*	nt	nt
CC(C)NC(=O)Nc1ccc2c(c1)C(=O)N([C@H](C)CO)C[C@@H](C)[C@H](CN(C)C(=O)Nc1ccc(C(F)(F)F)cc1)O2	nt	26.8	nt	nt
Cc1cc(Cl)c(C(N)=O)c(C)n1	nt	-16.0	nt	nt
COc1cc([N+](=O)[O-])ccc1NC(=O)CN(C)S(=O)(=O)c1ccc(Br)cc1	-5.4	22.0	i	-9.5
C[C@@H]1CN([C@H](C)CO)C(=O)c2cccc(NC(=O)C3CCCCC3)c2O[C@H]1CN(C)CC1CCCCC1	nt	111.3*	nt	nt
C[C@@H]1CN([C@@H](C)CO)C(=O)CCCn2cc(nn2)CO[C@H]1CN(C)C(=O)c1ccc(N2CCN(C)CC2)cc1	-3.7	nt	+	-0.4
CSC1=C(C#N)C(=O)NC(c2ccc(Cl)cc2)S1 (stereo unspecified)	nt	115.7*	nt	nt
COC(=O)C[C@H]1C[C@H]2c3cc(NC(=O)Nc4ccccc4F)ccc3O[C@H]2[C@@H](CO)O1	nt	nt	i	10.7
CCOC(=O)C1CCCN(Cc2ccccc2)C1 (stereo unspecified)	nt	6.3	nt	nt
C[C@@H]1CN([C@H](C)CO)C(=O)c2cccc(NC(=O)Nc3ccccc3)c2O[C@H]1CN(C)Cc1ccc(C(=O)Nc2ccccc2N)cc1	nt	138.8*	nt	nt
COc1ccc(NC(=O)Nc2cccc3c2O[C@H](CN(C)Cc2ccc(C(F)(F)F)cc2)[C@@H](C)CN([C@@H](C)CO)C3=O)cc1	nt	84.8*	nt	nt
C[C@H](CO)N1C[C@H](C)[C@@H](CN(C)C(=O)Nc2cccc3ccccc23)Oc2c(NC(=O)c3nc4ccccc4s3)cccc2C1=O	nt	98.8*	i	-15.5
NS(=O)(=O)C#Cc1ccccc1	nt	nt	i	-31.3
CC1CCc2c(sc(NC(=O)COc3cccc4ccccc34)c2C#N)C1 (stereo unspecified)	2.1	6.8	i	-1.1
C[C@@H]1CN([C@@H](C)CO)C(=O)Cc2cc(NC(=O)Cn3cnnn3)ccc2O[C@H]1CN(C)C(=O)Nc1cccc2ccccc12	nt	nt	i	1.5
Cc1nc(SCC(=O)c2cc3ccccc3oc2=O)c(C#N)c(C)c1C	-2.7	109.8*	i	17.1
